# HT1080 IDH1KD tx: kills HT-1080 cells with IDH1 knockdown; AID 686971; HT-1080 IDH1 knockdown viability, ATP luminescence, 48 h; actives 2% (n = 360,000); Potency, µM (titrated, usually from 46.1 µM), for inactives: at the highest dose activity, negative = toxicity, hits mostly cytotoxic;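 also: 0% = DMSO wells and -100% = cell-free medium wells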
#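 Cytotoxicity counter-line: IDH1KD HT-1080, 48 h, CellTiter-Glo. Curves classed by r2, magnitude and activity.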
# TDP1 cell noCPT: qHTS for Inhibitors of human tyrosyl-DNA phosphodiesterase 1 (TDP1): qHTS in cells in absence of CPT; DT40 Tdp1-/- hTDP1 cells, no CPT, ATP luminescence, 48 h; actives 15% (n = 420,000); Potency, µM (series often up to 46.2 µM), without a hit: at the top dose activity change, negative = growth inhibition, most hits filed as inhibitors; also: nearly all actives have a fitted effect of over 55% in size
#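 Luminescent ATP content (CellTiter-Glo) served as the growth readout. Knockout chicken DT40 cells expressing human TDP1 were exposed to compounds without camptothecin for a minimum 48 hr at 37 °C.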
# KB-3-1 cytotox: kills parental KB-3-1 adenocarcinoma cells. KB-3-1 viability, CellTiter-Glo ATP luminescence, 72 h. Potency, µM (top dose mostly 46.1 µM), actives largely listed as cytotoxic. actives 1.4% (n = 400,000). AID 1347075; also: nearly all actives have a fitted effect of over 60% in size
#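 Luminescent ATP read-out (CellTiter-Glo) measures survival of drug-naive KB-3-1 cells after 72 h compound exposure at 37 °C. Titration series was screened from lowest to highest concentration, with DMSO vehicle plates as background controls.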
# TDP1 cell CPT: DT40-hTDP1 cell growth loss with CPT | chicken DT40 Tdp1-/-;hTDP1 cells + 20 nM CPT, ATP luminescence, 48 h | Potency, µM (titrated, usually from 46.2 µM), without a hit: at the highest dose activity change, negative = growth inhibition, actives largely listed as inhibitors | actives 12% (n = 420,000) | AID 686979; also: nearly all actives have a fitted effect of over 55% in size
#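 Cell growth measured by CellTiter-Glo luminescence after a minimum 48 h, 37 C compound exposure with 20 nM CPT in Tdp1-knockout DT40 cells stably expressing hTDP1, seeded 400/well; qHTS titration format.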
# KB-V1 MDR tox: KB-V1 MDR subline cytotoxicity; actives 3.4% (n = 400,000); Potency, µM (series often up to 46.1 µM), usual class: cytotoxic; KB-V1 MDR cells viability, CellTiter-Glo, 72 h; also: nearly all actives have a fitted effect of over 60% in size
#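 Cytotoxicity via CellTiter-Glo luminescence after 72 h compound exposure at 37 degrees C. Cells: drug-selected KB-V1 line, DMEM phenol-red free plus 10% FBS. Compounds tested at multiple concentrations; normalized data fitted to concentration-effect curves.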
# HT1080-NT tox: kills 2HG-producing HT-1080-NT fibrosarcoma cells. HT-1080-NT fibrosarcoma viability, CellTiter-Glo ATP luminescence, 48 h. Potency, µM (series often up to 46.1 µM), without a hit: at the top dose activity, negative = less viability, hits mostly cytotoxic. actives 1.6% (n = 360,000);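 also: NT is the 2HG producing partner of a matched IDH1 knockdown line; 0% = DMSO-treated cells and -100% = media-only wells without cells; nearly all actives have a fitted effect of over 55% in size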
#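 Compounds were tested in concentration-response format on HT-1080-NT cells for 48 hours at 37 degrees C. Cell viability came from CellTiter-Glo luminescence; curves were classified by r2, response magnitude and activity.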
# Numbers without * were called inactive; i = inactive; ? = inconclusive; nt = not tested or not shown; ! = a repeat was not active; [ ] = dose if it differs, or a comment. An excerpt weighted towards active compounds, which were near 19% of everything screened. Calls follow the shape of the dose curve; as a rule, active = well fitted curve in the direction sought with a large enough effect; inconclusive = small, poorly fitted or top-dose-only effect, or another doubt; inactive = no such curve, though single readings can be large; an effect the other way counts as inactive or inconclusive. Unless noted, % is scaled to controls: 0 for no effect and ±100 for the full control effect; potency is read from the fitted curve at half-maximal effect.
SMILES,HT1080 IDH1KD tx,TDP1 cell noCPT,KB-3-1 cytotox,TDP1 cell CPT,KB-V1 MDR tox,HT1080-NT tox
COc1cc(C(=O)Nc2ccc3c(c2)CCN3C(C)=O)cc(OC)c1OC,2.6µM*,2.1µM*,3.3µM*,?,?,?
CCOC(=O)c1sc(=S)n(C)c1NC(=O)c1ccc(OC)cc1,0%,21µM*,i,2.3µM*,i,1%
NC(CCc1ccccc1)c1csc(NC(=O)NCCc2ccccc2)n1 (centres undefined),16µM*,?,?,23µM*,?,16µM*
CCOc1ccc(-c2cccc(NC(=O)c3ccc(Br)o3)c2)nn1,0%,?,i,-24%,i,-13%
CCOc1ccc(CCNC(=O)Cn2c(-c3cccs3)cc3cc(F)ccc32)cc1OCC,nt,13µM*,6.5µM*,12µM*,?,nt
Cc1noc(C)c1C(=O)OCC(=O)Nc1ncc(Cl)c(C)c1Cl,13%,-9%,i,-16%,?,8%
CN(C)N=C1c2cc(S(=O)(=O)N(C)C)ccc2-c2ccc(S(=O)(=O)N(C)C)cc21,-25%,2.9µM*,i,4.6µM*,i,-18%
CC(=O)c1cccc(NC(=O)CN(C)Cc2ccc(OC(F)F)cc2)c1,18%,?,i,?,?,20%
CC(C)(C)OC(=O)N1CCC(c2c(C(=O)NC3CCN(Cc4ccccc4)CC3)cnn2-c2cccc(F)c2)CC1,nt,9.2µM*,i,12µM*,i,nt
O=C(COc1ccc(Cl)cc1)NCc1nnc(SCC(=O)Nc2ccc(F)cc2F)o1,-3%,6%,i,13µM*,i,0%
Cc1ccc(NC(=O)c2ccc(NCCc3ccccc3)c([N+](=O)[O-])c2)cc1F,4%,?,?,?,i,-2%
CCn1c(CN2CCCCC2)nc2cc(NC(=O)c3cccc([N+](=O)[O-])c3)ccc21,nt,23µM*,i,18µM*,i,nt
COc1ccc(CCNC(=O)c2cc(=O)c3cc(C)cc(C)c3o2)cc1OC,nt,23µM*,?,21µM*,i,nt
CC(C)CCNC(=O)c1ccc2c(c1)N(Cc1ccccc1F)C(=O)c1ccccc1S2=O (centres undefined),nt,21µM*,i,?,i,nt
CC(C)(C)NC(=O)C(c1ccncc1)N(Cc1cccs1)C(=O)Cn1nnc(-c2ccc(F)cc2)n1 (centres undefined),?,-20%,i,?,i,?
Cc1ccc(Cn2c(CO)cnc2SCc2ccc(F)cc2)cc1,nt,16µM*,i,10µM*,i,nt
CCOC(=O)c1sc2ccc(S(=O)(=O)N3CCOCC3)cc2c1N,1%,-25%,i,?,i,1%
CCOC(=O)c1oc2ccccc2c1CN1CCN(c2ccccc2)CC1,-6%,18µM*,i,?,i,-10%
CCC1CC(/C(C)=N/NC(N)=O)OC1=O (centres undefined),12%,0%,i,4%,i,7%
COc1ccc(CCNC2CC(=O)N(C3CCCCC3)C2=O)cc1OC (centres undefined),8%,-11%,i,-16%,i,14%
COc1ccc(NC(=O)CCCCCn2nnc3ccccc3c2=O)cc1,-10%,-52%,i,-20%,i,-20%
COc1ccc(NC(=O)CSc2nc3ccccc3n2CC(=O)N(C)c2ccc(F)cc2)cc1,nt,15µM*,i,?,i,nt
COC(=O)CN(c1ccc(OCc2ccccc2)cc1)S(C)(=O)=O,0%,?,i,-21%,i,14%
CCOC(=O)CN(C(=O)COC(=O)C1=NNC(=O)CC1)c1ccc(F)cc1,-5%,-13%,i,-11%,i,-19%
CCOC(=O)[C@]12CCCC=C1N(Cc1cccc3ccccc13)C(=O)[C@H](CC(=O)NCc1cccs1)C2,?,23µM*,?,?,16µM*,?
SMILES,HT1080 IDH1KD tx,TDP1 cell noCPT,KB-3-1 cytotox,TDP1 cell CPT,KB-V1 MDR tox,HT1080-NT tox
Cc1cc(NC(=O)c2ccco2)sc1C,-18%,?,?,?,?,-17%
CCC1CCCCN1CCCNC(=O)C1CCC(CNS(=O)(=O)c2c(C)cc(C)cc2C)CC1 (centres undefined),?,?,i,29µM*,?,?
CCC(=O)NC(=S)Nc1cccc(Cl)c1N1CCCCC1,5.6µM*,11µM*,?,11µM*,i,4.5µM*
COc1cc(=O)n2c(c1C(=O)NC(C)c1ccco1)CCN(CC=C(C)C)CC2 (centres undefined),nt,-5%,nt,-12%,nt,nt
CC(C)CCNC(=O)C1CCC(CNS(=O)(=O)c2cccc3nsnc23)CC1 (centres undefined),0%,?,i,?,?,-4%
COc1ccccc1CC(=O)NNS(=O)(=O)c1ccc([N+](=O)[O-])cc1,-4%,6%,i,4%,i,12%
COc1ccccc1CNC(=O)CCCCn1c(=O)c2ccccc2n(CC(=O)Nc2cccc(Cl)c2)c1=O,nt,9.2µM*,i,23µM*,?,nt
CCn1cc(S(=O)(=O)N2CCN(Cc3cccc(Cl)c3)CC2)cn1,0%,-26%,i,3%,?,1%
O=C(c1cc2cc(Cl)ccc2oc1=O)N1CCCCCCC1,10%,0%,i,5%,i,13%
O=C(c1cnc(N2CCN(c3ccccn3)CC2)c2ccccc12)N1CCN(c2cccc(Cl)c2)CC1,?,12µM*,?,13µM*,?,-21%
COC(=O)c1cc(C#N)c(N2CCN(C)CC2)nc1C,1%,3%,i,7%,i,2%
Cc1ccc(CN2CCSc3ccc(C(=O)NCC(C)c4ccccc4)cc32)cc1 (centres undefined),nt,23µM*,i,?,i,nt
Oc1cc(-c2ccncc2)cc2cccnc12,nt,nt,10µM*,nt,?,nt
Cc1ccc(SC(=O)COc2ccccc2C)cc1,10%,?,i,13µM*,i,6%
